Test [1] in a line: ATG_CMV_CIS: Attagene CIS-FACTORIAL HepG2 Assay for human CMV (Internal Marker) (AID 2282928).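 Note: endpoint acts as a background internal control marker rather than a target.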 The following applies: HepG2 CMV promoter reporter, transcription factor profiling; actives raise or lower the signal. In a few lines:
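Endogenous transcription factor activity read in HepG2 via transfected cis-promoter reporter units. After 24 h dosing, reporter mRNA measured by RT-PCR/capillary electrophoresis; gain or loss of signal fit relative to DMSO.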

Test [2] is described as follows: ATG_DR4_LXR_CIS: Attagene CIS-FACTORIAL HepG2 Assay for human Liver X Receptor (LXR), DR4 submotif (AID 2282929). The following applies: HepG2 Attagene DR4 cis-reporter, mRNA transcription; actives raise or lower the signal. The procedure, abridged: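 Transiently transfected HepG2 liver cells; cis-regulated reporters; 24 h dosing. RT-PCR plus CE read-out of reporter mRNA. DMSO baseline, bidirectional curve fitting.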

The nature of test [3]: ATG_AP_2_CIS: Attagene CIS-FACTORIAL HepG2 Assay for human Activator Protein 2 (AP-2) (AID 2282932). The following applies: HepG2 AP-2 cis-reporter, Attagene transcription factor profiling; actives raise or lower the signal. In a few lines: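 HepG2 cells were transiently transfected with multiple cis-promoter reporter transcription units and dosed for 24 h. Reporter mRNA was measured by RT-PCR with capillary electrophoresis fluorescence; bidirectional fits relative to DMSO baseline.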

The target of test [4] is Transcription factor E2F1 (Homo sapiens) (UniProt Q01094). Nature of the test: ATG_E2F_CIS: Attagene CIS-FACTORIAL HepG2 Assay for human E2F Transcription Factor 1 (AID 2282935). The following applies: HepG2 Attagene cis-reporter, E2F reporter RNA transcripts; actives raise or lower the signal. In a few lines: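 HepG2 cells transiently transfected with multiplexed cis-element reporter units, dosed for 24 h. Reporter mRNA measured by RT-PCR, 6-FAM primer-extension labeling, HpaI digestion and capillary electrophoresis; bidirectional fit versus DMSO baseline.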

Test [5] can be described thus: ATG_M_61_CIS: Attagene CIS-FACTORIAL HepG2 Assay for M61 Transcription Factor (Internal Marker) (AID 2282937). The settings on record: HepG2 Attagene CIS-FACTORIAL M61 internal marker reporter; actives raise or lower the signal. In a few lines:
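Multiplexed reporter mRNA assay, HepG2 human hepatoma cells, 24 h treatment. Signal: FAM-labelled, HpaI-digested RT-PCR fragments by CE. Fit: bidirectional, baseline DMSO.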

The nature of test [6]: ATG_EGR_CIS: Attagene CIS-FACTORIAL HepG2 Assay for human Early Growth Response 1 (EGR1) (AID 2282938). The settings on record: HepG2 Attagene CIS-FACTORIAL EGR reporter mRNA; actives raise or lower the signal. In a few lines:
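Multiplexed cis-reporter system in human hepatoma HepG2 cells, transiently transfected. Cells are dosed for 24 h; reporter transcripts are amplified, fluorescently tagged and sized by capillary electrophoresis, with DMSO as negative control.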

A short description of test [7]: ATG_Ets_CIS: Attagene CIS-FACTORIAL HepG2 Assay for human Erythroblast Transformation Specific (ETS) (AID 2282941). The settings on record: HepG2 ETS cis-reporter transcription, actives raise or lower the signal. The procedure, abridged: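 Steps: transfect HepG2 with multiple reporter units; treat compound 24 h; isolate RNA, DNase-treat, reverse-transcribe; PCR-amplify, label with 6-FAM, digest with HpaI; separate by capillary electrophoresis. Activity fitted both directions versus DMSO.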

Test [8] deals with Hepatocyte nuclear factor 3-beta (Homo sapiens) (UniProt Q9Y261). The experiment in a line: ATG_FoxA2_CIS: Attagene CIS-FACTORIAL HepG2 Assay for human Forkhead box A2 (FOXA2) (AID 2282942). The following applies: HepG2 cis-reporter transcription factor activity, 24 h; actives raise or lower the signal. In a few lines: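 Multiplexed cis-element reporter assay in transiently transfected HepG2. Twenty-four hours post-dosing, RNA was reverse-transcribed, amplified, FAM-labelled, HpaI-digested and separated by CE. Activity gain or loss relative to DMSO.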

Test [9] can be described thus: ATG_FoxO_CIS: Attagene CIS-FACTORIAL HepG2 Assay for human Forkhead box O (FoxO) (AID 2282943). The following applies: HepG2 Attagene cis-reporter, FoxO element, mRNA; actives raise or lower the signal. In a few lines:
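24 h chemical exposure, HepG2 with transient cis-MRTU transfection. RNA extraction, oligo(dT) RT, reporter-specific PCR, primer-extension labelling, HpaI digestion, CE fragment analysis; bidirectional fit, DMSO baseline.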

Test [10] in a line: ATG_GATA_CIS: Attagene CIS-FACTORIAL HepG2 Assay for human GATA Binding Protein (AID 2282944). The following applies: HepG2 GATA cis-element reporter, Attagene multiplex mRNA; actives raise or lower the signal. In a few lines: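 Endogenous transcription factor activity was captured through cis-promoter-driven reporters in transfected HepG2 cells. After 24 h exposure, reporter transcripts were quantified by RT-PCR with fluorescent capillary electrophoresis, and responses fitted both directions against DMSO.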

Test [11] in a line: ATG_ISRE_CIS: Attagene CIS-FACTORIAL HepG2 Assay for human Interferon Regulatory Factor 1 (IRF1) binding to an Interferon-Stimulated Response Element (ISRE) (AID 2282948). The settings on record: HepG2 ISRE cis-reporter (Attagene), mRNA transcription readout; actives raise or lower the signal. The procedure, abridged: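 Transfected HepG2 (multiple reporter transcription units, cis elements) dosed 24 h. RNA → oligo(dT) RT → PCR → 6-FAM primer extension → HpaI → CE. DMSO = negative control/baseline.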

The nature of test [12]: ATG_M_32_CIS: Attagene CIS-FACTORIAL HepG2 Assay for M32 Transcription Factor (Internal Marker) (AID 2282949).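 Note: background control marker of the multiplexed CIS panel rather than a real target.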 The settings on record: HepG2 Attagene cis-factorial M32 reporter, mRNA; actives raise or lower the signal. In a few lines: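 Internal background marker read-out: RT-PCR/capillary electrophoresis fluorescence of reporter transcripts from transiently transfected HepG2 cells after 24 h chemical exposure. Activity fitted bidirectionally relative to DMSO negative control.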

For test [13], the target named is Hepatocyte nuclear factor 6 (Homo sapiens) (UniProt Q9UBC0). Nature of the test: ATG_HNF6_CIS: Attagene CIS-FACTORIAL HepG2 Assay for human Hepatocyte Nuclear Factor 6 (HNF6) (AID 2282952). The following applies: HepG2 Attagene cis-factorial HNF6 reporter transcription; actives raise or lower the signal. In a few lines:
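HepG2, transient MRTU transfection (cis promoters); 24 h chemical exposure; total RNA → oligo(dT) RT → PCR → 6-FAM labelling → HpaI cut → CE; bidirectional fit vs DMSO.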

The target of test [14] is Heat shock factor protein 1 (Homo sapiens) (UniProt Q00613). Nature of the test: ATG_HSE_CIS: Attagene CIS-FACTORIAL HepG2 Assay for human Heat Shock Transcription Factor 1 (HSE) (AID 2282953). The settings on record: HepG2 HSE cis-reporter, Attagene RNA transcription; actives raise or lower the signal. The procedure, abridged:
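Cells were transfected with cis-element-driven reporter constructs, dosed for 24 h, then total RNA was reverse-transcribed and reporter cDNA amplified, FAM-labelled and digested with HpaI. Fragments were resolved by capillary electrophoresis; gain or loss was fitted against DMSO.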

A short description of test [15]: ATG_MRE_CIS: Attagene CIS-FACTORIAL HepG2 Assay for human Metal Responsive Element (MRE) (AID 2282954). The settings on record: HepG2 MRE cis-reporter transcription, Attagene multiplex; actives raise or lower the signal. In a few lines:
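HepG2 cells transiently transfected with multiple cis-element reporter units measure endogenous MTF1-driven transcription. After 24 h compound exposure, reporter mRNA is quantified by RT-PCR with 6-FAM labelling, HpaI digestion and capillary electrophoresis; bidirectional fits versus DMSO.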

Test [16] addresses Paired box protein Pax-6 (Homo sapiens) (UniProt P26367). Nature of the test: ATG_Pax6_CIS: Attagene CIS-FACTORIAL HepG2 Assay for human Paired Box 6 (PAX6) (AID 2282956). The following applies: HepG2 CIS-FACTORIAL PAX6 reporter transcription, RNA readout; actives raise or lower the signal. The procedure, abridged: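 Transient MRTU transfection of HepG2 → compound exposure 24 h → TriZol RNA, oligo(dT) RT → PCR, 6-FAM primer extension, HpaI cut → capillary electrophoresis; activity fitted both directions against DMSO.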

The nature of test [17]: ATG_PXRE_CIS: Attagene CIS-FACTORIAL HepG2 Assay for human Pregnane X Receptor Element (PXRE) (AID 2282957). The following applies: HepG2 Attagene CIS-FACTORIAL PXRE reporter, mRNA; actives raise or lower the signal. The procedure, abridged:
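Transfect HepG2 with MRTUs (cis promoter elements); dose chemical, incubate 24 h; isolate RNA, RT with oligo(dT), PCR, 6-FAM label, HpaI cut, CE. Gain/loss fit vs DMSO.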

The nature of test [18]: ATG_Sox_CIS: Attagene CIS-FACTORIAL HepG2 Assay for human SRY-box transcription factor (SOX) (AID 2282960). The following applies: HepG2 Attagene cis-factorial SOX reporter, mRNA; actives raise or lower the signal. The procedure, abridged:
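Fluorescence-labelled cDNA fragments from reporter transcripts, sized by CE, give the signal. Cells: HepG2, transiently transfected with cis-regulated reporter units. Exposure 24 h; DMSO negative control; bidirectional curve fitting.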

Test [19] can be described thus: ATG_SREBP_CIS: Attagene CIS-FACTORIAL HepG2 Assay for human Sterol Regulatory Element Binding (SREBP) (AID 2282962). The settings on record: HepG2 Attagene cis-factorial SREBP reporter, mRNA; actives raise or lower the signal. The procedure, abridged: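 Transfected HepG2 (cis-regulated reporter library, endogenous TFs) → compound 24 h → total RNA → oligo(dT) RT → reporter-specific PCR → FAM primer extension, HpaI cut → CE fluorescence. Fit bidirectional vs DMSO.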

Test [20] deals with Androgen receptor (Homo sapiens) (UniProt P10275). Nature of the test: ATG_AR_TRANS: Attagene TRANS-FACTORIAL HepG2 Assay for human Androgen Receptor (AR) (AID 2282973; active = hit-call score of the fitted dose curve at least 0.9, where 1 is the maximum). The following applies: HepG2 Attagene TRANS-FACTORIAL AR reporter transcription. In a few lines:
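Steps: transfect HepG2 with multiple GAL4-UAS reporter transcription units (TRANS format, exogenous NR-Gal4 protein); dose 24 h; isolate RNA, reverse-transcribe, PCR-amplify, FAM-label, HpaI-digest; resolve by capillary electrophoresis. Positive direction vs DMSO.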

Each structure is given as a SMILES string. Inconclusive results are not listed. Activity calls are given as the source filed them. Rule for the calls, unless noted: active = hit-call score of the fitted dose curve at least 0.9, where 1 is the maximum; inactive = score below 0.9.

Sequence of Androgen receptor (Homo sapiens) (P10275 whole entry, looked up, the tested form may be a part): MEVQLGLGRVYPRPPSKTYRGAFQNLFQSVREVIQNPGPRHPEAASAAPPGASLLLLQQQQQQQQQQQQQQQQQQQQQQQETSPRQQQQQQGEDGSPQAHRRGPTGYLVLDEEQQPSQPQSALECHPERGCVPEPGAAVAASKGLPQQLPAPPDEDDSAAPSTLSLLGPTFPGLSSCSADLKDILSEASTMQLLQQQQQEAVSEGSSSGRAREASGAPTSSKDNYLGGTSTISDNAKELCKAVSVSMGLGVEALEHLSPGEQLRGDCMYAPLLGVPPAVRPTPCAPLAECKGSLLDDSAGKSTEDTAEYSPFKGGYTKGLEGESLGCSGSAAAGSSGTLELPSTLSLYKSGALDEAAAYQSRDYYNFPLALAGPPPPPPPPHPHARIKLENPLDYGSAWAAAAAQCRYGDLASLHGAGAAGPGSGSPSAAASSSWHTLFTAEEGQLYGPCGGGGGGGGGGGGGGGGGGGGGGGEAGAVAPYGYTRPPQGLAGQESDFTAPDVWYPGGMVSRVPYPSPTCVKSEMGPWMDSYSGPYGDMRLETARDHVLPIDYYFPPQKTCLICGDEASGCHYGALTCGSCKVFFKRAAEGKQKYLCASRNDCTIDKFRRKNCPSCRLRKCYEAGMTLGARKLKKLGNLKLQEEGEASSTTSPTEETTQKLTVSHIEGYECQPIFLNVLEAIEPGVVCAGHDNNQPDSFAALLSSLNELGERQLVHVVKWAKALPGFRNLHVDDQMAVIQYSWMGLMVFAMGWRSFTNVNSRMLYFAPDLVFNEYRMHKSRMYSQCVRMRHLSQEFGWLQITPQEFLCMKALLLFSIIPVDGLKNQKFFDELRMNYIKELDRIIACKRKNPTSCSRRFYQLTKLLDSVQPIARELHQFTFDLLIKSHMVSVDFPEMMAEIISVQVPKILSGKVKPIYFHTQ
Sequence of Paired box protein Pax-6 (Homo sapiens) (P26367 whole entry, looked up): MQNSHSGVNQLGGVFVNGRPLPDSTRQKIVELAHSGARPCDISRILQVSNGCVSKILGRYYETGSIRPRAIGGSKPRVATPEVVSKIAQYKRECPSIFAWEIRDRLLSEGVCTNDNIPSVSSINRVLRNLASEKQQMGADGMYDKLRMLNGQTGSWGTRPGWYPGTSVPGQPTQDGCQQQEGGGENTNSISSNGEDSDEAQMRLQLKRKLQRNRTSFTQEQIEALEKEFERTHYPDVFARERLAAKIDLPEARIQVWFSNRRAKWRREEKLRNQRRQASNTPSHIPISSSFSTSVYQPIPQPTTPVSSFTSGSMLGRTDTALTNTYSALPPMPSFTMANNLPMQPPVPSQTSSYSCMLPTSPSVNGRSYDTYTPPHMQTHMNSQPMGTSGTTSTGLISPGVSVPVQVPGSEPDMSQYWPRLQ
Sequence of Hepatocyte nuclear factor 6 (Homo sapiens) (Q9UBC0 whole entry, looked up): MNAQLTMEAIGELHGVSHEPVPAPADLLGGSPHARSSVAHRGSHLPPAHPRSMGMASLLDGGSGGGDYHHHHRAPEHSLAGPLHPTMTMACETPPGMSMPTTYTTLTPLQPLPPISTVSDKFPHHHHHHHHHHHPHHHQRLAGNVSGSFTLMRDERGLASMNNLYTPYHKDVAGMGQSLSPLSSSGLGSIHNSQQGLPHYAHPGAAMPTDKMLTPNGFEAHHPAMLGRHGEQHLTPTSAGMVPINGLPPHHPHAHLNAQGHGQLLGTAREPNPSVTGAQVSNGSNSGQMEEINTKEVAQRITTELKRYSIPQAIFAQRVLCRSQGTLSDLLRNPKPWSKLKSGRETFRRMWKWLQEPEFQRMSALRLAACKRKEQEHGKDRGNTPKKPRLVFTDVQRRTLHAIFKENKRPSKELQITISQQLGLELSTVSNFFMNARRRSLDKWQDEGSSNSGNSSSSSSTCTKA
Sequence of Hepatocyte nuclear factor 3-beta (Homo sapiens) (Q9Y261 whole entry, looked up): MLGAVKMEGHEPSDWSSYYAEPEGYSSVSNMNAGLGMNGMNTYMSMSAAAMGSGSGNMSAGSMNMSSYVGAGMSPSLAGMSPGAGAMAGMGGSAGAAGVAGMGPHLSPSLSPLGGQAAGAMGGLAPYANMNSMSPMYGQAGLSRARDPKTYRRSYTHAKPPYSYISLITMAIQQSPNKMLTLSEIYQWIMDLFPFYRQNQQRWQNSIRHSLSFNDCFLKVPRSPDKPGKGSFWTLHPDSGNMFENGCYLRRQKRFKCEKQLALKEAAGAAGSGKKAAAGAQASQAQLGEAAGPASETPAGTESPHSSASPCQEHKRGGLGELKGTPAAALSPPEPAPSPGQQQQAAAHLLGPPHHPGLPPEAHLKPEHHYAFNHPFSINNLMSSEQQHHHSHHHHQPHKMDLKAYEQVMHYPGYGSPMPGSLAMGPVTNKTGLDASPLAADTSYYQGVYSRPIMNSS
Sequence of Heat shock factor protein 1 (Homo sapiens) (Q00613 whole entry, looked up, the tested form may be a part): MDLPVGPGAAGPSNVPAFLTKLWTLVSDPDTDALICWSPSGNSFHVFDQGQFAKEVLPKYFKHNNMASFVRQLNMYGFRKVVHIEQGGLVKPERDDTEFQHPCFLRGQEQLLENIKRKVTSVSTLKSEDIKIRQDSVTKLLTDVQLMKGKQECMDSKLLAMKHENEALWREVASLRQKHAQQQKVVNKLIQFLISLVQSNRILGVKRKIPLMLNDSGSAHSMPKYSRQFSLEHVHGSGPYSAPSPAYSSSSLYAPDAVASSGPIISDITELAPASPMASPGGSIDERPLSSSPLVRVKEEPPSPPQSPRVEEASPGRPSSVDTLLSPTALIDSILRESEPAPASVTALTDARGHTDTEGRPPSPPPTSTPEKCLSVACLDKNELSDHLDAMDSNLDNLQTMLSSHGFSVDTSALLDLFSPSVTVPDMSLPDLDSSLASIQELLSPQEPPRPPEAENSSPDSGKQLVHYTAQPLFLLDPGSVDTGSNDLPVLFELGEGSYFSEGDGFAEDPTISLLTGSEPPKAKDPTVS
Sequence of Transcription factor E2F1 (Homo sapiens) (Q01094 whole entry, looked up): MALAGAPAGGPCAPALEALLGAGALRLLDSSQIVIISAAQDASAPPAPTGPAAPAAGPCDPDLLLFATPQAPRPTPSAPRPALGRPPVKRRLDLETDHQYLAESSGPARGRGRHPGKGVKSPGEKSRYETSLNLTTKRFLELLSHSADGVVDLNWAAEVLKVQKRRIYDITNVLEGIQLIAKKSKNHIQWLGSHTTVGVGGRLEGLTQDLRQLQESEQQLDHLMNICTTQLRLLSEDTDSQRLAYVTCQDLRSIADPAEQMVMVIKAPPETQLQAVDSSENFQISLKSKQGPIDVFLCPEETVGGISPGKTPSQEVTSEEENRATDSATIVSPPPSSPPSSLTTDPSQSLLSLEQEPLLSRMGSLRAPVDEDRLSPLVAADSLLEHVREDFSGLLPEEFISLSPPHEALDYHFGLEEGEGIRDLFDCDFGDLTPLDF

For the compound `O=C1C(Cl)=C(Cl)C(=O)C(Cl)=C1Cl`, the compound was classed as inactive in [1], in test [3], in [4], in [5], in [7] and in test [8]. Further, the call in [9], in test [10], in [11], in [12], in [13] and in [15] was inactive. Further, the result in test [17], in test [18], in test [19] and in test [20] was inactive. For the same compound, the AC50 is 66.9 µM (active) in test [2], 137 µM (active) in [6], 89.5 µM (active) in test [14] and 132 µM (active) in test [16].
Take `COc1cc(OC)c(OC)cc1C=O`: the compound was classed as inactive in test [1], in test [2], in test [3], in test [4], in test [5] and in test [6]. Also, the outcome in test [7], in [8], in test [9], in test [10], in [11] and in [12] was inactive. Besides, the outcome in test [13], in [14], in test [15], in test [16], in test [18] and in test [19] was inactive. Also, the concentration at half-maximal activity (AC50) in test [17] is 50.5 µM (active).
Turning to `CCCCC[Si](OCC)(OCC)OCC`, the compound was called inactive in test [20].
Take `CN1C(=O)CCS(=O)(=O)C1c1ccc(Cl)cc1` (stereo not drawn): the compound was classed as inactive in [1], in test [2], in test [3], in test [4], in [5] and in test [6]. In addition, the call in test [7], in test [8], in test [9], in test [10], in [11] and in [12] was inactive. Moreover, the outcome in test [13], in test [14], in test [15], in test [16], in [17] and in test [18] was inactive. For the same compound, the compound was called inactive in test [19].
Take `CC(C)(C)C(O)C(Oc1ccc(-c2ccccc2)cc1)n1cncn1` (stereo not drawn): the concentration at half-maximal activity (AC50) was 33.4 µM (active) in test [1]; 57.3 µM (active) in test [2]; 51.8 µM (active) in test [11]; 59.6 µM (active) in test [14]; 42 µM (active) in [15]; 1.29 µM (active) in test [17]. In [19], the half-maximal activity concentration (AC50) is 12.7 µM (active). Besides, the result in test [3], in [4], in test [5], in [6], in test [7] and in test [8] was inactive. Also, the result in test [9], in [10], in [12], in [13], in [16] and in test [18] was inactive. Further, the compound was classed as inactive in test [20].
As to `O=[N+]([O-])O`, the compound was classed as inactive in test [1], in test [2], in test [3], in test [4], in test [5] and in test [6]. In addition, the result in [7], in test [8], in test [9], in test [10], in test [11] and in [12] was inactive. The outcome in test [13], in test [14], in [15], in test [16], in [17] and in test [18] was inactive. Further, the compound was called inactive in test [19].

A word on the AC50: it is the concentration giving half of the maximal activity seen.

(Values after PubChem BioAssay (EPA / NIEHS).)
